From PubChem BioAssay
A selection: hits, their analogues and other compounds. The true share with any hit is near 6.2%.
HCMV antiviral: blocks human cytomegalovirus replication. HFF cells, HCMV-luciferase reporter, 72 h; stronger effect = lower value. activity change, negative = inhibition, % at 57.5 µM. actives 4.5% (n = 410,000). AID 1259415; in the data active means activity change below about -60%; inconclusive means no clear call, values can overlap the other calls; inactive means above about -39%
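Human foreskin fibroblasts infected with luciferase-reporter HCMV at MOI 1 PFU/cell, compounds at two doses. Luciferase measured 72 h post infection; normalized to buffer-only basal and Salinomycin (10uM) controls.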
Marburg entry inh: inhibitors of Marburg virus binding or cell entry | Marburg virus pseudotyped entry inhibition, cell reporter | AID 540276 | actives 1.8% (n = 300,000) | Potency, µM (series often up to 37.8 µM), for inactives: at the top dose activity change, negative = inhibition, usual class: inhibitors; calls by dose curve; tested in HEK293 cells; further: potency means the concentration at half of the fitted maximal effect
FMDV inh: foot and mouth disease virus antiviral activity | FMDV antiviral cell-based qHTS | Potency, µM (highest dose often 57.9 µM), for the others: at the highest dose activity change, negative = inhibition, actives largely listed as inhibitors | actives 1.2% (n = 410,000) | AID 1159524; calls by dose curve; tested in HEK293T cells; further: read-out not given here; potency means the concentration at half of the fitted maximal effect; nearly all actives have a fitted effect of over 45% in size
LASV entry inh: inhibitors of Lassa virus binding or cell entry; Potency, µM (top dose mostly 37.9 µM), without a hit: at the highest dose activity change, negative = inhibition, hits mostly inhibitors; actives 1.2% (n = 300,000); Lassa virus pseudotype entry inhibition, cell reporter; calls by dose curve; tested in HEK293 cells; further: potency means the concentration at half of the fitted maximal effect; nearly all actives have a fitted effect of over 50% in size
Active calls of the source: *; ! = a repeat was not active; [ ] = remark or other dose. On the % scale 0 is the no-effect control and ±100 the full control effect.

For C[C@H](c1ccccc1)N1C[C@@H](COCc2ccccc2)Oc2cccc(N3CCCCC3)c2S1(=O)=O the results were HCMV antiviral -93*.
For CCOC(=O)c1cccc(NC2c3ccccc3C(=O)N2Cc2ccco2)c1 (stereo unspecified) the results were HCMV antiviral -31 and FMDV inh 13µM*.
Screening COc1ccc(C(=O)N2CCC(c3nc(-c4ccc(S(=O)(=O)N5CCCC5)cc4)no3)CC2)cc1 returned HCMV antiviral -81*, Marburg entry inh inconclusive, FMDV inh -24% and LASV entry inh -24%[46.1 µM].
For O=C1CC(c2ccco2)CC2=C1C1c3ccccc3C(=O)N1c1ccccc1N2 (stereo unspecified) the results were HCMV antiviral -24, Marburg entry inh inconclusive, FMDV inh 20% and LASV entry inh -9%.
For COCCNc1nc(NCc2ccc(C)cc2C)c2sccc2n1 the results were HCMV antiviral -36 and FMDV inh inconclusive.
`Cn1cc(-c2nc3cnc(N4CCNCC4)nc3n(C3CC3)c2=O)c2ccccc21` gave FMDV inh -12%.
Screening COc1ccc(CCNC(=O)C2CC(=O)N(c3ccc(C)cc3)C2)cc1OC (stereo unspecified) returned HCMV antiviral 7, Marburg entry inh 16%[46.1 µM], FMDV inh 17% and LASV entry inh -2%[46.1 µM].
Screening Cn1ccc2c(-c3ccc(F)cc3)cc3c(c21)C1CCC3O1 (stereo unspecified) returned LASV entry inh 1%[46.1 µM].
Screening O=C(c1ccc(Br)cc1)N1CCCC(c2nc(-c3cccs3)no2)C1 (stereo unspecified) returned HCMV antiviral -4 and FMDV inh -3%.
Cc1ccc2c(c1)nnn2C1CCN(S(=O)(=O)c2ccc(C(=O)N3C(C)CCCC3C)cc2)CC1 (stereo unspecified) was read as HCMV antiviral -73*, Marburg entry inh 7.9µM*, FMDV inh inconclusive and LASV entry inh inconclusive.
For COc1cc(N=c2ssnc2Cl)cc(OC)c1 the results were HCMV antiviral 33, Marburg entry inh 7%, FMDV inh 40µM* and LASV entry inh -6%.
For CC(C)[C@@]1(NC(=O)[C@H]2CC3c4cccc5[nH]cc(c45)C[C@H]3N(C)C2)O[C@@]2(O)C3CCCN3C(=O)[C@@H](Cc3ccccc3)N2C1=O (stereo partly specified) the results were FMDV inh -12%.
`CSc1nsc(N/N=C/c2ccccc2)c1C#N` gave HCMV antiviral -39, Marburg entry inh -29%[46.1 µM], FMDV inh 28% and LASV entry inh -2%.
For CC[C@H](CO)Nc1nc(Nc2cccc(Cl)c2)c2ncn(C(C)C)c2n1 the results were HCMV antiviral -65* and FMDV inh 7%.
`CCc1ccc(OCC(=O)Nc2cc(-c3nc4cc(C)ccc4o3)ccc2C)cc1` gave HCMV antiviral 50, Marburg entry inh inconclusive, FMDV inh 0% and LASV entry inh inconclusive.
Screening Cc1ccc(C2(C)CC(C)(C)N(C(=O)CSc3nnc(C)s3)c3ccccc32)cc1 (stereo unspecified) returned HCMV antiviral -39, Marburg entry inh inconclusive, FMDV inh inconclusive and LASV entry inh 7.9µM*.
`O=[N+]([O-])c1c(Nc2ccccn2)cc(Cl)c2nonc12` gave HCMV antiviral -105*, Marburg entry inh 1%[46.1 µM], FMDV inh 13µM* and LASV entry inh inconclusive.
For Cc1ccccc1NC(=O)c1c(C)oc2ccc(O)c(CN3CCCCCC3)c12 the results were HCMV antiviral -30, Marburg entry inh inconclusive, FMDV inh -21% and LASV entry inh -21%[46.1 µM].
For Cc1cc(C)cc(OCCOCCn2c(-c3ccc(Cl)cc3)nc3ccccc3c2=O)c1 the results were HCMV antiviral 14, Marburg entry inh 7.1µM*, FMDV inh 0% and LASV entry inh -23%[46.1 µM].
Screening CCNc1ccc(S(=O)(=O)N(C)C)cc1NCC(=O)Nc1ccc(F)c(Cl)c1 returned HCMV antiviral -75*, Marburg entry inh inconclusive, FMDV inh 7% and LASV entry inh inconclusive.
CCOc1ccc(OCC(=O)Nc2nccs2)cc1 was read as Marburg entry inh inconclusive, FMDV inh 8.9µM* and LASV entry inh inconclusive.
`CC(C)(C)N(NC(=O)Nc1ccc(F)cc1)C(=O)c1ccccc1` gave HCMV antiviral 15, Marburg entry inh -7%, FMDV inh -11% and LASV entry inh 0%.
`O=C(NCC1Cc2cc(F)cc(-c3cnccn3)c2O1)c1cccc(Cl)c1` (stereo unspecified) gave FMDV inh -12%.
For COc1ccc(OC)c(C2=Nn3c(nnc3-c3ccncc3)SC2)c1 the results were HCMV antiviral 0, Marburg entry inh 4µM*, FMDV inh -1% and LASV entry inh inconclusive.
`CCCNC(=O)CCn1nc(-c2ccc(C)cc2)c2ccccc2c1=O` gave HCMV antiviral -65*!, FMDV inh 8% and LASV entry inh -21%[46.1 µM].
For Cc1noc(-c2ccccc2)c1-c1ccccc1[N+](=O)[O-] the results were HCMV antiviral -100*.
`CCN(CCOC(=O)Nc1ccc(Cl)cc1)C(=O)Nc1ccc(Cl)cc1` gave HCMV antiviral 9.
Screening CC(=O)NNc1nc(-c2ccccc2)cs1 returned HCMV antiviral -14, Marburg entry inh inconclusive, FMDV inh 5% and LASV entry inh -1%[46.1 µM].
Screening CC(=O)Nc1cccc(C#Cc2cncnc2Nc2ccc(OCc3cccc(F)c3)c(Cl)c2)c1 returned LASV entry inh 16µM*.
Screening Cc1ccc(S(=O)(=O)Nc2ccccc2-c2ccccc2NS(=O)(=O)c2ccc(C)cc2)cc1 returned HCMV antiviral 28, Marburg entry inh inconclusive, FMDV inh -26% and LASV entry inh -25%.
`Cc1cc(Br)cc(C)c1NC(=O)c1ccccc1[N+](=O)[O-]` gave HCMV antiviral inconclusive, Marburg entry inh inconclusive, FMDV inh -15% and LASV entry inh -7%.
Screening Cc1ccc(C(=O)NC(=S)NNC(=O)c2ccccc2)cc1 returned HCMV antiviral 7 and FMDV inh 10%.
`Cc1nc(C)c(C(=O)N2CCc3c(cnc(C)c3CNC(=O)c3cncs3)C2)s1` gave FMDV inh -8%.
For Cc1nn(CC(=O)NCc2cccs2)c(=O)c2nn(-c3ccccc3)c(C)c12 the results were HCMV antiviral -71*, Marburg entry inh 2%[46.1 µM], FMDV inh -4% and LASV entry inh 2%[46.1 µM].
Screening CCCCc1ccc(S(=O)(=O)N[C@H]2CC[C@@]34CCCN3C(=O)CCC[C@H]4[C@H]2C)cc1 returned HCMV antiviral -1.
For O=C(Nc1ccccn1)c1csc2c1CCCC2 the results were HCMV antiviral 9, Marburg entry inh inconclusive, FMDV inh 25% and LASV entry inh inconclusive.
For CCN(CC)CCNc1ccc(C)c2sc3ccc(O)cc3c(=O)c12 the results were HCMV antiviral -97*, Marburg entry inh 2.2µM*, FMDV inh -22% and LASV entry inh inconclusive.
